From PubChem BioAssay (NCATS) come the findings set out here.

Results filed as inconclusive are left out. Some compounds were tested as several samples or in several runs, with calls that do not always agree. Calls of active or inactive are those of the source. Calls come from the whole dose curve; as a rule, active = well fitted curve in the direction sought with a large enough effect; inconclusive = small, poorly fitted or top-dose-only effect, or another doubt; inactive = no such curve, though single readings can be large; an effect the other way counts as inactive or inconclusive.

Experiment [1] concerns the target ATP-dependent 6-phosphofructokinase (Trypanosoma brucei brucei) (UniProt O15648). Put plainly: qHTS Validation Assay to Find Inhibitors of T. brucei phosphofructokinase (AID 485368). The method in brief:
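Enzyme reaction in triethanolamine buffer pH 8.0 with 5 mM MgCl2, 0.01% Tween20 and 0.1% BSA; PFK 1.25 nM, F6P 0.5 mM, ATP 0.1 mM, 45 min RT. ADP quantified by ADP-Glo.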

Experiment [2] concerns the target Thioredoxin reductase 1, cytoplasmic (Rattus norvegicus) (UniProt O89049). Put plainly: qHTS Assay for Substrates of Mammalian Selenoprotein Thioredoxin Reductase 1 (TrxR1) (AID 488772).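 Note: NADPH fluorescence in the first read after selenite addition and not the 8 min delta; series mostly up to about 57 µM; a drop in NADPH fluorescence below the no-compound background marks a TrxR1 substrate.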 The method in brief:
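Quantitative HTS in Tris-HCl buffer at pH 7.5 with EDTA and Tween-20, using rat TrxR1, 400 uM NADPH and 400 uM selenite (final). A fall in initial NADPH fluorescence relative to background marked substrate behaviour.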

Experiment [3] shares this target. The experiment can be described thus: qHTS Assay for Inhibitors of Mammalian Selenoprotein Thioredoxin Reductase 1 (TrxR1) (AID 488773).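 Note: drop in NADPH fluorescence over an 8 min run after selenite addition; series mostly up to about 57 µM; nearly all actives have a fitted effect of over 40% in size.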 The following applies: Potency: inhibition. The procedure, abridged: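 Steps: enzyme (90 nM) plus NADPH (400 uM final), 5 min at ~22 deg C; compound added, 15 min; selenite (400 uM final) added; fluorescence followed for 8 min. Concentration-response curves derived from the normalized delta values.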

Experiment [4] concerns the target Flap endonuclease 1 (Homo sapiens) (UniProt P39748). Put plainly: qHTS Validation Assay for the Inhibitors of Human Flap endonuclease 1 (FEN1) (AID 488816). Note: potency is the fitted concentration of half-maximal effect. The method in brief:
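Readings taken at 0 and 15 min after starting the reaction with 50 nM (final) substrate supplied the signal. Compounds had first sat with 10 nM FEN1 reagent for 15 min at room temperature. Values come from Hill-equation concentration-response fits.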

Experiment [5] has as its target M-phase phosphoprotein 8 (Homo sapiens) (UniProt Q99549). The experiment can be described thus: qHTS Validation Assay for Inhibitors for MPP8 Chromodomain Interactions with Methylated Histone Tails (AID 488949). Note: nearly all actives have a fitted effect of over 55% in size. Note: potency is the fitted concentration of half-maximal effect. The procedure, abridged:
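MPP8 (50 nM) was pre-bound to 50 nM biotinylated H3(1-18)K9me3 peptide in PBS pH 7.4 with 0.01% Tween-20. Compounds were then added for 30 min at room temperature, and complex disruption was read by AlphaScreen with streptavidin donor and nickel-chelate acceptor beads.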

For experiment [6], the target named is Chromobox protein homolog 1 (Homo sapiens) (UniProt P83916). Put plainly: qHTS Validation Assay for Inhibitors of HP1-beta Chromodomain Interactions with Methylated Histone Tails (AID 488953). Note: nearly all actives have a fitted effect of over 50% in size. Note: potency is the fitted concentration of half-maximal effect. The method in brief: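 HP1-beta (50 nM) preformed 30 min with biotinylated H3(1-18)K9me3 peptide (50 nM) in PBS pH 7.4, 0.01% Tween-20. Compounds added for 30 min at room temperature. Complex disruption read by AlphaScreen with streptavidin donor/nickel chelate acceptor beads (10 ug/mL each).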

The nature of experiment [7]: Quantitative high throughput screen for delayed death inhibitors of the malarial parasite plastid, 48 hour incubation (AID 488752). Note: nearly all actives have a fitted effect of over 65% in size. Note: potency is the fitted concentration of half-maximal effect. The procedure, abridged:
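Erythrocytes infected with firefly luciferase-expressing P. falciparum (2% hematocrit, 0.1% parasitemia) cultured with compound for 48 h at 37 C, 5% CO2, in RPMI 1640/0.5% Albumax. Growth inhibition read as loss of luminescence.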

In experiment [8] the target is Methanococcus maripaludis chaperonin (MmCpn) (UniProt Q6LX38). The experiment can be described thus: High-Throughput Screening for Modulators of Cytosolic Chaperonin Activity: MmCpn Primary Screen (AID 488978).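 Note: 50 nM MmCpn enzyme hydrolysing 30 µM ATP at 37 °C.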 The procedure, abridged:
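MmCpn at 50 nM final was preincubated 5 min at RT with compound. ATP was then added at 30 uM final for 10 min at 37 C. ADP formed was detected by Transcreener HTRF (665/590 nm).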

A short description of experiment [9]: Quantitative high throughput screen for delayed death inhibitors of the malarial parasite plastid, 96 hour incubation (AID 488745). Note: series mostly up to about 29 µM; nearly all actives have a fitted effect of over 70% in size. The procedure, abridged: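 Luciferase-expressing P. falciparum in erythrocytes (2% hematocrit, 0.1% parasitemia) incubated with compound for 96 h at 37 C, 5% CO2, in RPMI 1640 with 0.5% Albumax. Growth inhibition read as decreased luminescence.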

Sequence of Methanococcus maripaludis chaperonin (MmCpn) (Q6LX38 1-543): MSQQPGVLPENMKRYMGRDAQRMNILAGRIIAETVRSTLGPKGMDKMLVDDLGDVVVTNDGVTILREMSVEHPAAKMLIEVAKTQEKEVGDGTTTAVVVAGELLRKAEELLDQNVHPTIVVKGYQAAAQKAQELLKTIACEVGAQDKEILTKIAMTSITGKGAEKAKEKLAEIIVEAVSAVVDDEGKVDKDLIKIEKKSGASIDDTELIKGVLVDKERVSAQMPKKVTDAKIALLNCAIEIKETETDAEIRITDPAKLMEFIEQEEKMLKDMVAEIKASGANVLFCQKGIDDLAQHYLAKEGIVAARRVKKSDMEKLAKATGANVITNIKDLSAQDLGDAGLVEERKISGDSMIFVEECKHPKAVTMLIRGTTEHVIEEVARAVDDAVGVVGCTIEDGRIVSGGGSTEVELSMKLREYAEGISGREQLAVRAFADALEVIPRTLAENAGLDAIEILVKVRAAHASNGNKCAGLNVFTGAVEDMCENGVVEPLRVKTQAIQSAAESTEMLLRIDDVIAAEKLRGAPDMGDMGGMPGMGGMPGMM
Sequence of Chromobox protein homolog 1 (Homo sapiens) (P83916 whole entry, looked up): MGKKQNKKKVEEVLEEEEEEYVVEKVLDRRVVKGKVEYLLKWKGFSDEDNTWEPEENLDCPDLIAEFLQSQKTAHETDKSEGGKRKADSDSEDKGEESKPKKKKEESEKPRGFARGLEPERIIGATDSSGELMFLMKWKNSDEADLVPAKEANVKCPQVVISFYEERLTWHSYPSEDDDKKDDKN
Sequence of Thioredoxin reductase 1, cytoplasmic (Rattus norvegicus) (O89049 whole entry, looked up): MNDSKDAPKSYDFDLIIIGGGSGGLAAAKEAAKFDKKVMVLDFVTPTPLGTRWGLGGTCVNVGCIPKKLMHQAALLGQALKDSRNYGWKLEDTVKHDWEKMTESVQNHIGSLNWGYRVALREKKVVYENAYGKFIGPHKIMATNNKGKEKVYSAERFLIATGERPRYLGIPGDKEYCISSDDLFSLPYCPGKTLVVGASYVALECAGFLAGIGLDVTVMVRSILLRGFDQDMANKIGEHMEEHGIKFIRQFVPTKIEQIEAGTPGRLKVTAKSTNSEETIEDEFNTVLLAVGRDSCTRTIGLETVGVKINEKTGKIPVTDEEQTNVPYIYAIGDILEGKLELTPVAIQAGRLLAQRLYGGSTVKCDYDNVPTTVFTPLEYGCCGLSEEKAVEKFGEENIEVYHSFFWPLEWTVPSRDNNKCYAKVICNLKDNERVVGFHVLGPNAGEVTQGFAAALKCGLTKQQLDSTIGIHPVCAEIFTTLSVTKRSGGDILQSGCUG
Sequence of ATP-dependent 6-phosphofructokinase (Trypanosoma brucei brucei) (O15648 whole entry, looked up): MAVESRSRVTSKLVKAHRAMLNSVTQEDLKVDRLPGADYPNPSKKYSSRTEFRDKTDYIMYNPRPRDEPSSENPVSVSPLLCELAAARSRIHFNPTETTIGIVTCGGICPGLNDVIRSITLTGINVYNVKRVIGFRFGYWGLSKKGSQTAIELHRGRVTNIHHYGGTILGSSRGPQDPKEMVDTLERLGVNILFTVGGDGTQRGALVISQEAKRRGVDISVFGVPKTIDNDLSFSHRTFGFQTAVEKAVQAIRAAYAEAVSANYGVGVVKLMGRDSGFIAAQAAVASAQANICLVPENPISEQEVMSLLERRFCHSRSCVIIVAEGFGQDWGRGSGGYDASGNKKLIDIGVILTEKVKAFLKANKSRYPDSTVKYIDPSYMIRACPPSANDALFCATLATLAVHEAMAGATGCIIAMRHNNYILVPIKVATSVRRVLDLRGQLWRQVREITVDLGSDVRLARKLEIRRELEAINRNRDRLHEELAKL
Sequence of Flap endonuclease 1 (Homo sapiens) (P39748 whole entry, looked up): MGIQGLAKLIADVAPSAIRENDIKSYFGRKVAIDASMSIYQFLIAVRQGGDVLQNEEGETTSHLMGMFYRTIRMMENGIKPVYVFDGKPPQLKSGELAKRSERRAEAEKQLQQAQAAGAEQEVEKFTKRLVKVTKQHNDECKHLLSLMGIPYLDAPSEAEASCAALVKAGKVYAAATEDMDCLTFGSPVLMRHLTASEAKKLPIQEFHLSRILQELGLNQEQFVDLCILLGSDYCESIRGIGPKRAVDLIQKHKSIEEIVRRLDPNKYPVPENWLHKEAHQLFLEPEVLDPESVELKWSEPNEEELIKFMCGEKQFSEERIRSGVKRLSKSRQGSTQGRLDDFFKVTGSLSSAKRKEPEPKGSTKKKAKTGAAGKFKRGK
Sequence of M-phase phosphoprotein 8 (Homo sapiens) (Q99549 whole entry, looked up): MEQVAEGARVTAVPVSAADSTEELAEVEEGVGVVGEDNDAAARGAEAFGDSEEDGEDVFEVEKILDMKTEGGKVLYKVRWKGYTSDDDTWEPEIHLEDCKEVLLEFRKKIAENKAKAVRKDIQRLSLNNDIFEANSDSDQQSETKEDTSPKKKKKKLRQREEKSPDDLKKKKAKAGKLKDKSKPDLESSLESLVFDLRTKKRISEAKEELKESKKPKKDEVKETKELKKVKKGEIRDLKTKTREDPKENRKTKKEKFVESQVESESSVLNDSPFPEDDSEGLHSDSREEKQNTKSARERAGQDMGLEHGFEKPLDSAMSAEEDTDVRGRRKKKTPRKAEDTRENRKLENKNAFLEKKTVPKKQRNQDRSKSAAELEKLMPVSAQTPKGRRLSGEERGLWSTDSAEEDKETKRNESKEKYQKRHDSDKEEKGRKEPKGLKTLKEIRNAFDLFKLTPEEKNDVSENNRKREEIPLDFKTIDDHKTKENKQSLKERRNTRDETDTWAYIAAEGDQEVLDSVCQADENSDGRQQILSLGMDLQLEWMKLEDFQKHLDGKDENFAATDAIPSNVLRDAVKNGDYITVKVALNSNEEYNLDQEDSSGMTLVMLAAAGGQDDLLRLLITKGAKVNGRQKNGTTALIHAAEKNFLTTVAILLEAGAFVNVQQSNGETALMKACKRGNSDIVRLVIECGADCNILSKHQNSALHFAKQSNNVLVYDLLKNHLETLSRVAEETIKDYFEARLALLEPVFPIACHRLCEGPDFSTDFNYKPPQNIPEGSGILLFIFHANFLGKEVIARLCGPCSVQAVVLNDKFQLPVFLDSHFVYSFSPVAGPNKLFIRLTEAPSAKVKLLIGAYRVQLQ

Consider `CC(=O)NCCc1c[nH]c2ccc(O)cc12`, for which the Potency result in [1], in experiment [3], in experiment [4], in [5] and in experiment [6] was “inactive” each time. The call in experiment [2] was inactive.
`O=[N+]([O-])c1cccc2cn[nH]c12`: the Potency entry in experiment [1], in experiment [7], in [3], in experiment [4], in experiment [5] and in experiment [6] was “inactive” in each case. Besides, the compound was classed as inactive in [2] and in experiment [8].
`Cn1cc(C(F)(F)F)nc1-c1ccc(OCC(O)CNCCOc2ccc(O)c(C(N)=O)c2)cc1` (centres undefined): the call in experiment [2] and in [8] was inactive. Also, the Potency entry in [4], in experiment [5] and in [6] was “inactive” each time.
With `NC(=O)c1ccccc1`, the Potency result in [1], in experiment [9], in experiment [3], in experiment [4], in experiment [5] and in experiment [6] was “inactive” throughout. Besides, the outcome in experiment [2] and in experiment [8] was inactive.
On to `NC(=O)CC[C@H](N)C(=O)O`, for which the Potency result in [7], in experiment [3], in [4], in experiment [5] and in [6] was “inactive” each time. Besides, the outcome in [2] and in experiment [8] was inactive.
With `C=C1C[C@@]23CC[C@H]4[C@@](C)(CCC[C@@]4(C)C(=O)OC4OC(CO)C(O)C(O)C4O)[C@@H]2CC[C@]1(OC1OC(CO)C(O)C(O)C1OC1OC(CO)C(O)C(O)C1O)C3` (some centres undefined), the result in experiment [2] and in experiment [8] was inactive. Moreover, the Potency result in experiment [4] and in experiment [5] was “inactive” in each case. Moreover, the Potency in experiment [6] was 0.006 µM (active).
As to `O=c1cc(-c2ccccc2F)[nH]c2cc3c(cc12)OCO3`, the Potency entry in experiment [1], in experiment [3], in experiment [4] and in experiment [5] was “inactive” in each case. The result in experiment [2] was inactive.
Take `Nc1ncnc2c1ncn2C1CCCC1`: the Potency result in experiment [9], in experiment [3], in experiment [4], in experiment [5] and in experiment [6] was “inactive” in each case. In addition, the outcome in [2] and in [8] was inactive.
With `NOCC(=O)O`, the Potency result in experiment [1], in experiment [3], in [4], in experiment [5] and in [6] was “inactive” in each case. The compound was called inactive in experiment [2] and in [8].
For `CC(O)C(O)[C@H]1CNc2nc(N)[nH]c(=O)c2N1` (some centres undefined), the call in experiment [2] and in [8] was inactive. For the same compound, the Potency result in experiment [3], in experiment [5] and in [6] was “inactive” throughout.
`O=C(O)C1CN(CCCP(=O)(O)O)CCN1` (centres undefined): the Potency result in [9], in experiment [7], in experiment [3], in experiment [5] and in experiment [6] was “inactive” in each case. The result in experiment [2] and in [8] was inactive.
Take `Nc1ncnc2c1nc(Br)n2C1OC2COP(=O)(O)O[C@@H]2C1O` (some centres undefined): the Potency result in experiment [1], in experiment [3], in experiment [5] and in experiment [6] was “inactive” throughout. For the same compound, the compound was called inactive in experiment [2].
With `O=C(O)/C=C/c1ccc(O)c(O)c1`, the Potency result in [1], in experiment [7], in experiment [3], in experiment [4], in experiment [5] and in [6] was “inactive” throughout. Further, in [2], the call was inactive.
For the compound `NCC(O)c1ccc(O)c(O)c1` (centres undefined), the Potency entry in experiment [7] is “inactive”. In addition, the result in experiment [2] and in experiment [8] was inactive. For the same compound, the Potency is 2.99 µM (active) in experiment [4]; 22.4 µM (active) and inactive in experiment [5].
Regarding `c1ccc2c(c1)CCC[C@H]2Nc1nc2ccccc2[nH]1`, the Potency entry in [1], in [3], in [4] and in [5] was “inactive” in each case. For the same compound, in experiment [8], the outcome was inactive.
For the compound `CCN(CC)CCOC(=O)c1cc(Cl)c(N)cc1OC`, the Potency entry in experiment [9], in experiment [7], in experiment [3], in [5] and in experiment [6] was “inactive” in each case. In addition, the compound was classed as inactive in experiment [2] and in experiment [8].
In the case of `O=C(O)C1CCNCC1`, the Potency result in [9], in experiment [7], in experiment [3], in [4], in [5] and in experiment [6] was “inactive” throughout. Further, the compound was called inactive in experiment [2] and in [8].
Consider `CNCCc1cnc(CCC(c2ccccc2)c2ccccc2)[nH]1`, for which the outcome in experiment [2] and in [8] was inactive. For the same compound, the Potency result in experiment [3], in experiment [4] and in [5] was “inactive” throughout.
With `COC(=O)[C@H](NC(=O)c1cc(-c2ccccc2)nc2ccccc12)c1ccccc1`, the Potency result in experiment [1], in experiment [9], in experiment [3], in experiment [4], in experiment [5] and in experiment [6] was “inactive” each time. Moreover, the call in [2] and in experiment [8] was inactive.
On to `CC(C)NC[C@H](O)COc1cccc2ccccc12`, for which the Potency entry in experiment [1], in experiment [3], in [5] and in experiment [6] was “inactive” each time. Also, the call in experiment [2] and in experiment [8] was inactive.
Regarding `CCCCCCCCCCC/C=C\C(C)(C)/C=C\CCCC(=O)O`, the Potency entry in experiment [9], in experiment [7], in [3], in experiment [4], in experiment [5] and in experiment [6] was “inactive” throughout. The compound was classed as inactive in experiment [2] and in experiment [8].
Regarding `O=C(O)[C@H]1NCCC[C@H]1C(=O)O`, the Potency result in experiment [9], in [3], in experiment [4], in experiment [5] and in experiment [6] was “inactive” in each case. Further, the outcome in experiment [2] and in experiment [8] was inactive.
On to `NC1CONC1=O` (centres undefined), for which the Potency entry in experiment [1], in experiment [7], in experiment [3], in experiment [4], in experiment [5] and in experiment [6] was “inactive” each time. The result in experiment [2] and in experiment [8] was inactive.
For `O=C(O)c1cc2cc(F)ccc2[nH]1`, the Potency entry in experiment [9], in experiment [7], in experiment [3], in experiment [4], in [5] and in experiment [6] was “inactive” each time. Also, the result in [2] and in experiment [8] was inactive.
With `Nc1ccc(-c2ccc3ccccc3n2)cc1`, in experiment [2], the outcome was inactive. Besides, the Potency result in experiment [3], in experiment [4] and in [5] was “inactive” throughout.
As for `CC(C)NCC(O)COc1ccc(CC(N)=O)cc1` (centres undefined), the Potency result in experiment [9], in [7] and in experiment [6] was “inactive” in each case. In addition, the outcome in experiment [2] and in experiment [8] was inactive.
Turning to `NC(C(=O)N[C@@H]1C(=O)N2C(C(=O)O)=C(Cl)CS[C@H]12)c1ccccc1` (some centres undefined), the Potency result in experiment [9], in experiment [3], in experiment [4] and in experiment [5] was “inactive” each time. In addition, the compound was called inactive in [2] and in [8].
Take `CC(=O)C(C)=O`: the Potency result in experiment [1], in experiment [7], in [3], in experiment [4] and in experiment [5] was “inactive” each time. Besides, the compound was classed as inactive in experiment [2] and in [8].
For `CN1CCN(c2nc3cc(C(F)(F)F)ccc3n3cccc23)CC1`, in experiment [7], the Potency is 8.28 µM (active). Besides, the outcome in [2] and in experiment [8] was inactive. Also, the Potency entry in experiment [3], in experiment [4] and in experiment [5] was “inactive” each time.
As to `c1ccc(C(NCCNC(c2ccccc2)c2ccccc2)c2ccccc2)cc1`, the Potency result in experiment [1], in experiment [3], in [4], in [5] and in experiment [6] was “inactive” throughout. Also, the compound was called inactive in experiment [2] and in [8].
With `O=c1[nH]c2cc(Cl)ccc2c(O)c1-c1ccc(Oc2ccccc2)cc1`, the Potency entry in [9], in [7], in experiment [4], in experiment [5] and in experiment [6] was “inactive” throughout. The result in [2] and in [8] was inactive.
Turning to `COc1cc(/C=C(\C#N)C(=O)Nc2nnc(C(F)(F)F)s2)ccc1OCc1ccc(C(F)(F)F)cc1C(F)(F)F`, the result in experiment [2] and in experiment [8] was inactive. The Potency result in experiment [3] and in experiment [5] was “inactive” throughout. Further, the Potency in [6] was 89.1 µM (active).
